Results reported in PubChem BioAssay.
Active and inactive are the calls of the source. Unless noted, no rule for the calls is given here.

Columns and labels:
[1] = compound effects on lung adenocarcinoma cell viability – A549, calcein-AM fluorescence, 48 h, basal, profiling panel (AID 1162); settings: higher = more signal; also: test concentration not given here
[2] = compound effects on differentiated 3T3-L1 adipocyte viability – cell-based, 3T3-L1 adipocytes, calcein-AM fluorescence, 48 h, basal, profiling panel (AID 1163); settings: 3T3-L1 adipocytes viability, higher = more signal; also: test concentration not given here
[3] = compound effects on hepatocellular carcinoma cell viability – HepG2, calcein-AM fluorescence, 48 h, basal, profiling panel (AID 1164); settings: higher = more signal; also: test concentration not given here
[4] = compound effects on multiple myeloma cell viability – MM1S, calcein-AM fluorescence, 48 h, basal, profiling panel (AID 1165); settings: higher = more signal;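 also: viability of MM1S multiple myeloma cells under basal unstimulated conditions; test concentration not given here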
[5] = calcein-AM signal in unstimulated myeloma cells – cell-based, calcein-AM fluorescence, 48 h, PK04 Diversity Set, profiling panel (AID 1166); settings: RPMI8226 myeloma viability, higher = more signal;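 also: cells grown under basal conditions without added stimulus; test concentration not given here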
[6] = JC-1 mitochondrial signal, unstimulated HepG2 cells – cell-based, JC-1 fluorescence, 24 h, 100 nL compound, profiling panel (AID 1167); settings: HepG2 mitochondrial potential, higher = more signal; also: test concentration not given here
[7] = JC-1 mitochondrial signal, unstimulated adipocytes – cell-based, JC-1 fluorescence, 3T3-L1 adipocytes, 24 h, 100 nL compound, profiling panel (AID 1168); settings: JC-1 mitochondrial fluorescence, higher = more signal, called active from +8 up or from −8 down; also: test concentration not given here
[8] = JC-1 mitochondrial signal, unstimulated myeloma cells – cell-based, JC-1 fluorescence, RPMI8226, 24 h, 100 nL compound, profiling panel (AID 1169); settings: JC-1 mitochondrial potential fluorescence, higher = more signal; also: test concentration not given here
[9] = JC-1 mitochondrial signal, unstimulated MM1S myeloma – cell-based, JC-1 fluorescence, 24 h, 100 nL compound, profiling panel (AID 1170); settings: MM1S mitochondrial potential, higher = more signal; also: test concentration not given here
[10] = resazurin metabolic signal in A549 cells – cell-based, resazurin fluorescence, 24 h, PK04 Diversity Set, profiling panel (AID 1171); settings: A549 viability, higher = more signal, called active from +8 up or from −8 down; also: test concentration not given here
[11] = resazurin metabolic signal in HepG2 cells – cell-based, resazurin fluorescence, 24 h, PK04 Diversity Set, profiling panel (AID 1172); settings: HepG2 viability, higher = more signal; also: test concentration not given here
[12] = budding yeast growth changes without added modifier – OD600, strain BY4716, 24 h, basal condition, primary screen (AID 1173); settings: S. cerevisiae BY4716 growth, OD600, 24 h; higher = more signal, called active from +8 up or from −8 down
[13] = viability profiling in MM1S myeloma cells – cell-based, resazurin fluorescence, basal, 24 h, PK04 Diversity Set, profiling panel (AID 1174); settings: higher = more signal, called active from +8 up or from −8 down; also: test concentration not given here
[14] = target: Dihydroorotate dehydrogenase (quinone), mitochondrial (Plasmodium falciparum (isolate 3D7)) (UniProt Q08210); assay: inhibition of P. falciparum DHODH – biochemical, C-terminal His tag, absorbance 600 nm, primary screen (AID 1175); settings: PfDHODH enzyme, DCIP absorbance 600 nm; higher = more signal, called active from +8 up or from −8 down;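 also: recombinant parasite enzyme with a five histidine tag at its C terminus; test concentration not given here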
[15] = inhibition of PAO1 biofilm formation – strain PAO1, LB-PBS medium, absorbance 600 nm, primary screen (AID 1176); also: test concentration not given here; settings: P. aeruginosa PAO1 growth/biofilm, A600, 12 h; higher = more signal
[16] = growth modulation of vineyard yeast isolate – strain RM11-1a, OD600, basal, 24 h, primary screen (AID 1177);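 also: cultures grown under basal conditions with no added stressor; test concentration not given here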; settings: S. cerevisiae RM11-1a growth, OD600, 24 h; higher = more signal, called active from +8 up or from −8 down
[17] = growth of efflux-deficient E. coli DRC39 – strain DRC39, OD650, 24 h, E. coli filamentation inducers, primary screen (AID 1178);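 also: growth measured as culture turbidity by optical density at 650 nm; test concentration not given here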; settings: E. coli DRC39 acrAB, higher = more signal, called active from +8 up or from −8 down
[18] = growth of efflux-deficient E. coli DRC39 – strain DRC39, OD650, 48 h, E. coli filamentation inducers, primary screen (AID 1179);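 also: screen aims at cell division blockers that make cells filament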; settings: E. coli DRC39 delta-acrAB growth, higher = more signal, called active from +8 up or from −8 down
[19] = viability profiling in RPMI8226 myeloma cells – cell-based, resazurin fluorescence, basal, 24 h, PK04 Diversity Set, profiling panel (AID 1180); settings: higher = more signal;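 also: RPMI8826 multiple myeloma cell line at 5000 cells per well; test concentration not given here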
[20] = target: E3 ubiquitin-protein ligase XIAP (Homo sapiens) (UniProt P98170); assay: small molecules binding XIAP protein – biophysical, small-molecule microarray, fluorescence 635 nm, primary screen (AID 1181); settings: higher = more signal;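 also: score merges 667 nm emission and signal to noise over triplicate slides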
Sequence of E3 ubiquitin-protein ligase XIAP (Homo sapiens) (P98170 whole entry, looked up): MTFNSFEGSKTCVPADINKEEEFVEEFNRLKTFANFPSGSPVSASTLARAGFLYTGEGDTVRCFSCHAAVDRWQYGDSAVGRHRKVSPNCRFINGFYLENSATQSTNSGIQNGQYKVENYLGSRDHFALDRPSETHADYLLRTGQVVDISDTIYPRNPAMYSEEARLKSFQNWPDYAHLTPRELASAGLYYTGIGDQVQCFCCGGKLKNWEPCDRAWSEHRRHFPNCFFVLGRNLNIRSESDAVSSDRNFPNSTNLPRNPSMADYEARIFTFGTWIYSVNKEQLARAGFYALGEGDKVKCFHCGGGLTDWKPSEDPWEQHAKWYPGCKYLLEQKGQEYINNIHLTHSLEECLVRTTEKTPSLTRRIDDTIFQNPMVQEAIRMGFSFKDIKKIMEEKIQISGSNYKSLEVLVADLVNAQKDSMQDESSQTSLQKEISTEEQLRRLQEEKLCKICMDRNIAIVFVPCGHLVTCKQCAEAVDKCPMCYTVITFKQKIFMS

Sequence of Dihydroorotate dehydrogenase (quinone), mitochondrial (Plasmodium falciparum (isolate 3D7)) (Q08210 whole entry, looked up): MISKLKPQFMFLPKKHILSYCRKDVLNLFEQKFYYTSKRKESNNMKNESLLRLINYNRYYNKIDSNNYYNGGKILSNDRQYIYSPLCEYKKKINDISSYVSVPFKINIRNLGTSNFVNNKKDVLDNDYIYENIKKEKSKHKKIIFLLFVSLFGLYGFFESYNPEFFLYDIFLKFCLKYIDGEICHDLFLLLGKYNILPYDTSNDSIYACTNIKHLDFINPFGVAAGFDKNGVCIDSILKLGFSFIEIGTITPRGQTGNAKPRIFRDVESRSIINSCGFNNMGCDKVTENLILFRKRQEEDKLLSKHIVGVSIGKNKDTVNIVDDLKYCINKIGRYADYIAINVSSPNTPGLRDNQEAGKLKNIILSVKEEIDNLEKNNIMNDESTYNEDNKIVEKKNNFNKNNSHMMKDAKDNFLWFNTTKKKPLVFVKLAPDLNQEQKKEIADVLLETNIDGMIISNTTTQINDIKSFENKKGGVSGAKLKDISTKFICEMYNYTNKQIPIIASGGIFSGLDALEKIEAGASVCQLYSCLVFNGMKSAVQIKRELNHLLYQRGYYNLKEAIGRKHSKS

SMILES	z-score [1]	z-score [2]	z-score [3]	z-score [4]	z-score [5]	z-score [6]	z-score [7]	z-score [8]	z-score [9]	z-score [10]	z-score [11]	z-score [12]	z-score [13]	composite z-score [14]	z-score [15]	z-score [16]	z-score [17]	z-score [18]	z-score [19]	composite z-score [20]
NC(=O)N1C(=O)C2C(C1=O)C1C=C(CCCO)C2C(c2cccs2)N1Cc1cc2c(cc1Br)OCO2 (stereo not given)	0.89	1.46	0.78	0.0067	0.695	1.01	0.111 (inactive)	-0.11	-0.214	0.514 (inactive)	0.652	-2.37 (inactive)	0.271 (inactive)	-1.72 (inactive)	-0.259 (inactive)	0.0427 (inactive)	0.18 (inactive)	0.0419 (inactive)	0.645	-0.267
NCCCCCCNC(=O)[C@@H]1C[C@@H]2C(=O)N3CCC[C@H]3C(=O)N2[C@@H]1c1ccc(O)cc1	-0.428	0.548	0.442	-0.0269	-0.292	-0.0719	-0.202 (inactive)	0.0552	0.0553	-0.578 (inactive)	-0.0529	-0.547 (inactive)	-0.233 (inactive)	-1.18 (inactive)	-0.282 (inactive)	-0.407 (inactive)	-0.188 (inactive)	-0.196 (inactive)	-0.134	-0.209
COc1ccc([Si](C)(C)[C@@H]2[C@@H](CCO)O[C@]3(C(=O)N(Cc4cccc(N5C(=O)c6cccc7cccc5c67)c4)c4ccccc43)[C@H]2C)cc1	-1.03	0.421	-3.42	-1.32	-4.25	-0.543	0.145 (inactive)	-1.05	-1.77	-2.26 (inactive)	-1.83	1.34 (inactive)	-2.77 (inactive)	0.518 (inactive)	1.53 (inactive)	5.01 (inactive)	1.55 (inactive)	0.97 (inactive)	-3.49	-0.0351
COCCOC(=O)N1C(=O)[C@@]2(c3ccccc31)[C@H](C(=O)N1CCN(c3ncccn3)CC1)[C@H]1C(=O)O[C@H](c3ccccc3)[C@H](c3ccccc3)N1[C@@H]2c1ccc(OCCO)cc1	1.16	-0.069	1.39	-0.198	-0.156	1.38	0.865 (inactive)	-0.459	-1.27	0.218 (inactive)	0.0481	1.89 (inactive)	0.351 (inactive)	-1.04 (inactive)	2 (inactive)	2.64 (inactive)	0.0841 (inactive)	1.19 (inactive)	0.253	0.0924
COCCOC(=O)N1C(=O)[C@@]2(c3cc(C#CC4(O)CCCCCC4)ccc31)[C@H](c1ccccc1OCCO)N1[C@H](c3ccccc3)[C@H](c3ccccc3)OC(=O)[C@H]1[C@@H]2C(N)=O	-2.37	0.943	-4.78	-3.43	-4.62	-2.3	1.8 (inactive)	-1.14	-1.88	-2.94 (inactive)	-1.51	1.53 (inactive)	-8.29 (active)	0.173 (inactive)	1.91 (inactive)	2.91 (inactive)	-0.197 (inactive)	-0.31 (inactive)	-6.79	-0.287
CCOC(=O)C[C@H]1[C@H](OC(=O)Cc2ccc3c(c2)OCO3)[C@@H](NC(=O)Cc2ccc(OC)cc2)c2cc(OCCCO)ccc2N1C(=O)c1ccccc1	0.208	-0.0437	0.547	1.08	0.192	0.873	-1.1 (inactive)	0.192	-0.606	-0.0709 (inactive)	-0.174	-0.0578 (inactive)	-0.727 (inactive)	0.0225 (inactive)	-0.218 (inactive)	0.42 (inactive)	-0.296 (inactive)	0.386 (inactive)	0.66	-0.406
COc1ccc(C(O)C2C=CC3C(=O)N(c4ccccc4)C(=O)C3N2Nc2ccc(C#N)cc2)c2ccccc12 (stereo not given)	-0.716	-1.07	0.66	0.395	-1.04	-1.56	-0.246 (inactive)	0.423	-0.117	0.0226 (inactive)	-1.47	-1.74 (inactive)	-0.293 (inactive)	0.397 (inactive)	1.55 (inactive)	-0.993 (inactive)	-0.483 (inactive)	0.161 (inactive)	-0.55	0.39
NC(N)=NCc1cn(CCc2c[nH]c3ccccc23)nn1	-0.609	-0.596	-0.173	-0.613	-0.286	-1.09	-1.04 (inactive)	-0.588	-0.77	-0.975 (inactive)	-0.739	0.274 (inactive)	-0.237 (inactive)	-26.7 (active)	0.0429 (inactive)	0.191 (inactive)	0.148 (inactive)	-0.0579 (inactive)	-0.533	-0.163
[N-]=[N+]=NCc1ccccc1[C@H]1OC(c2ccc(OCCCO)cc2)=N[C@@]1(CCS(=O)(=O)c1ccccc1)C(N)=O	-0.733	0.0036	-0.423	-1.83	-0.973	-2.13	-1.36 (inactive)	-0.397	-0.606	0.547 (inactive)	0.437	-0.258 (inactive)	0.284 (inactive)	-0.136 (inactive)	0.274 (inactive)	-0.296 (inactive)	0.0575 (inactive)	-0.702 (inactive)	-0.134	0.182
CN1C(=O)C2C(C1=O)C1C=C(c3ccc(CO)cc3)C2C(c2cccs2)N1Cc1cccc(OC(F)(F)F)c1 (stereo not given)	0.567	1.25	-0.617	-0.314	-2.96	-1.71	-1.12 (inactive)	-0.722	-0.556	-0.665 (inactive)	-0.153	-2.49 (inactive)	-2.06 (inactive)	-1.6 (inactive)	-0.387 (inactive)	0.476 (inactive)	-0.383 (inactive)	-0.319 (inactive)	-1.08	0.214
CCOC(=O)C[C@H]1[C@H](OC(=O)c2ccccc2-c2ccccc2)[C@@H](NC(=O)CC(C)C)c2cc(OCCCO)ccc2N1C(=O)c1ccc2ccccc2n1	0.375	0.556	0.2	-1.32	-2.05	0.851	-0.0831 (inactive)	-0.537	0.32	-0.109 (inactive)	-0.208	0.706 (inactive)	0.0612 (inactive)	-0.112 (inactive)	-0.483 (inactive)	-0.078 (inactive)	-0.418 (inactive)	-0.0818 (inactive)	-0.0139	0.0993
COCCCNC(=O)[C@@]1(Sc2ccc(C)cc2)CC(=O)N(C2Cc3ccccc3C2)[C@@H]1c1ccc(CO)cc1I	-0.126	-0.175	-0.65	-2.45	-2.27	-0.188	-0.0568 (inactive)	-0.294	-1.34	-0.3 (inactive)	-0.0076	-2.87 (inactive)	-2.79 (inactive)	-0.591 (inactive)	0.196 (inactive)	-0.429 (inactive)	-0.0635 (inactive)	0.0605 (inactive)	-2.31	0.108
C=CC[C@@]1(C(=O)N2CCCCC2)N=C(c2ccc(OCCCO)cc2)O[C@@H]1c1ccccc1	-0.721	0.533	0.292	-1.3	-1.13	-0.381	-0.282 (inactive)	-1.09	0.0448	2.5 (inactive)	1.63	-3.63 (inactive)	1.6 (inactive)	-0.765 (inactive)	-0.441 (inactive)	0.404 (inactive)	-0.212 (inactive)	-0.155 (inactive)	1.02	0.454
C=C1C2CC3C(=C4C(CO[C@@H]4[C@H]4CCCN4S(=O)(=O)c4ccccc4[N+](=O)[O-])C4C(=O)N(C)C(=O)C34)CC2C(=O)N1C (stereo not given in full)	-0.704	0.332	-0.0708	-3.31	-1.28	-1.83	-0.543 (inactive)	0.485	-0.347	-0.123 (inactive)	-0.398	-1.05 (inactive)	-0.316 (inactive)	-0.911 (inactive)	0.413 (inactive)	-0.302 (inactive)	-0.579 (inactive)	-0.219 (inactive)	-0.864	-0.102
C[C@@H](OCc1ccccc1)C1NC(=O)[C@@]23C(=O)N[C@@H](Cc4ccccc4)C2[C@H](C)[C@@]2(C)O[C@H]2C3/C=C/C/C=C\CNC(=O)CNC1=O (stereo not given in full)	0.758	1.41	-0.762	0.125	-1.25	-0.332	-0.475 (inactive)	0.158	0.146	-0.694 (inactive)	-0.816	-0.303 (inactive)	-0.555 (inactive)	-0.402 (inactive)	0.662 (inactive)	-0.509 (inactive)	0.0899 (inactive)	-0.754 (inactive)	-0.724	-0.0351
COc1ccc([Si](C)(C)[C@H]2[C@H](CCn3cc([C@H](O)c4ccccc4)nn3)O[C@@]3(C(=O)N(Cc4ccc(N5CCOC5=O)cc4)c4ccccc43)[C@@H]2C)cc1	1.33	0.805	1.15	-1.45	0.142	0.858	0.174 (inactive)	0.157	0.113	-0.265 (inactive)	-0.27	0.574 (inactive)	-0.412 (inactive)	0.624 (inactive)	1.04 (inactive)	2.18 (inactive)	0.205 (inactive)	0.139 (inactive)	0.129	-0.171
CC(=O)n1cc(C(O)C2C=CC3C(=O)N(c4ccccc4)C(=O)C3N2Nc2ccccc2)c2ccccc21 (stereo not given)	-0.8	0.174	0.374	-1.06	-1.19	-2.16	-0.349 (inactive)	-0.502	-0.969	-1.05 (inactive)	-1.51	-3.18 (inactive)	-2.12 (inactive)	0.342 (inactive)	0.807 (inactive)	0.127 (inactive)	-0.0484 (inactive)	-0.602 (inactive)	-1.76	0.0297
